Laboratory results as given in paper PMC7862700, “An all-to-all approach to the identification of sequence-specific readers for epigenetic DNA modifications on cytosine”.

Experiments:
Assay in all cases: DAPPL (digital affinity profiling via proximity ligation, sequencing); 10 mM Tris-HCl pH 7.5, 50 mM NaCl, 1 mM DTT, 4% glycerol, room temperature, 30 min; GST-TFs on glutathione beads, 16-mer random dsDNA library, 0.1% formaldehyde crosslink after washing; high values mean tight binding
Conditions in all cases: protein: recombinant; tags: N-terminal GST; dsDNA, one strand shown
FEV = biological target: T1, FEV (Homo sapiens, UniProt Q99581 1-238)
T1 sequence: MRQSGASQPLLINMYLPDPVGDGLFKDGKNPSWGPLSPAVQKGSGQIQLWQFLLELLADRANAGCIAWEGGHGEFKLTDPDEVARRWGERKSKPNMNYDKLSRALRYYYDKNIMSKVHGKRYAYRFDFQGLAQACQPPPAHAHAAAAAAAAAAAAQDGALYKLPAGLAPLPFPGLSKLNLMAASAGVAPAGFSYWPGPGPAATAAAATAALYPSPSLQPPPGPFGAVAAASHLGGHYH
How it was run: (§1)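 GST fusions of human transcription factors were expressed in yeast and captured with glutathione beads. Once given DNA barcodes and pooled alongside a tag-only sample, they were incubated for 30 min at room temperature with 200 nmole of a random double-stranded 16-mer DNA library in Tris/NaCl/DTT/glycerol buffer, then washed, crosslinked (0.1% formaldehyde), proximity-ligated, PCR-amplified and sequenced on an Illumina NextSeq500. The binding signal of each hexamer is its read frequency for a factor divided by its frequency for the tag-only sample.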

ETV5 = ETV5 (Homo sapiens, UniProt P41161 1-510)
Sequence of ETV5 (P41161 whole entry): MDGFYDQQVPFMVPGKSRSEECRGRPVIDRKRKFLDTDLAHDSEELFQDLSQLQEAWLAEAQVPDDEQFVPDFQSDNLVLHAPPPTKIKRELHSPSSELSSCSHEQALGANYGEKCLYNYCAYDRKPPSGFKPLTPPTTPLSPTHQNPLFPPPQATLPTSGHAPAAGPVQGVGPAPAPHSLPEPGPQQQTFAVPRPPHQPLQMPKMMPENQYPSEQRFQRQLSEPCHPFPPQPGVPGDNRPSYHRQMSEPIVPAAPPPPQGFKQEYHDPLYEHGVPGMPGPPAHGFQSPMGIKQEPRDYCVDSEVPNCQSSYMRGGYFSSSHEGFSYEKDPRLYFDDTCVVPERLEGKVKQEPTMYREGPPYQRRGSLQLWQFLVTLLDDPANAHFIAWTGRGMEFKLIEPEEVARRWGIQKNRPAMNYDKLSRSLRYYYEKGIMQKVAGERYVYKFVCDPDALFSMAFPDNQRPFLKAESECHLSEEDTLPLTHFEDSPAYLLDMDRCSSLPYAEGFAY
How it was run: as §1

SPIC = biological target: T2, SPIC (Homo sapiens, UniProt Q8N5J4 1-248)
T2 sequence: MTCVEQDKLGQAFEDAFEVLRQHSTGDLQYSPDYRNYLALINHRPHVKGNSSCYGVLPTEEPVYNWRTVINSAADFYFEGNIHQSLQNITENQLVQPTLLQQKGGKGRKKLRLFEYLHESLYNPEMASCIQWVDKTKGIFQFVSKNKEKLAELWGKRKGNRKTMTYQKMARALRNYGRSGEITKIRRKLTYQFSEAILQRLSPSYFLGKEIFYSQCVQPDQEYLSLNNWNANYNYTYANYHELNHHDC
How it was run: as §1

ELF4 = ELF4 (Homo sapiens, UniProt Q99607 1-663)
Sequence of ELF4 (Q99607 whole entry): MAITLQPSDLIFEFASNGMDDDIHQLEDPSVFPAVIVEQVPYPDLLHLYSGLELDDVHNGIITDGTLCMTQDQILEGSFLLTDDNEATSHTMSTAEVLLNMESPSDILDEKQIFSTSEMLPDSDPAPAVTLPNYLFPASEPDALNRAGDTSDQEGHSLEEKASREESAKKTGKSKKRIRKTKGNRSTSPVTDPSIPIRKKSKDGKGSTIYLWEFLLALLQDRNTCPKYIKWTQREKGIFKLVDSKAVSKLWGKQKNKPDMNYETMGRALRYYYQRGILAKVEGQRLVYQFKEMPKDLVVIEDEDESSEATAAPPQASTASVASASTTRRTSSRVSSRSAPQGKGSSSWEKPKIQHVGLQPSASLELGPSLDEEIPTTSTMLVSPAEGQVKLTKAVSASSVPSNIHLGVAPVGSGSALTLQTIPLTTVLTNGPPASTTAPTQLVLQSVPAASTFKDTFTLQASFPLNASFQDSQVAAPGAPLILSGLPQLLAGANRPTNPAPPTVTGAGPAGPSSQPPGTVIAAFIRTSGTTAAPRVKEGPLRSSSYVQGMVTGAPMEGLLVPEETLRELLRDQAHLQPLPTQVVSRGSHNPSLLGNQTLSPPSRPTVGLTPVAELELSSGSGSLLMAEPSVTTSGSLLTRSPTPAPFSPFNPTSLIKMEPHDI
How it was run: as §1

ELK4 = biological target: T3, ELK4 (Homo sapiens, UniProt P28324-2 1-405)
T3 sequence: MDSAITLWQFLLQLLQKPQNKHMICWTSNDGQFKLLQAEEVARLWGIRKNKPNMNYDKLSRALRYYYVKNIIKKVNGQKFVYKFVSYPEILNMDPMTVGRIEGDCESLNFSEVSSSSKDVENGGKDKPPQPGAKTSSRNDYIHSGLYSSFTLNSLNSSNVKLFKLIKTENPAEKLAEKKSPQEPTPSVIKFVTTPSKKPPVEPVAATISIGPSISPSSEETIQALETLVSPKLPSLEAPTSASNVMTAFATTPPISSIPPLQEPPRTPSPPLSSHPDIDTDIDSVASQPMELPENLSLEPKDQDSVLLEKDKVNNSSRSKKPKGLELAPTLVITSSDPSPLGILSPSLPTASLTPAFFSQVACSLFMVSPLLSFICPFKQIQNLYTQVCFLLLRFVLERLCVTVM
How it was run: as §1

ETV2 = biological target: T4, ETV2 (Homo sapiens, UniProt O00321 1-342)
T4 sequence: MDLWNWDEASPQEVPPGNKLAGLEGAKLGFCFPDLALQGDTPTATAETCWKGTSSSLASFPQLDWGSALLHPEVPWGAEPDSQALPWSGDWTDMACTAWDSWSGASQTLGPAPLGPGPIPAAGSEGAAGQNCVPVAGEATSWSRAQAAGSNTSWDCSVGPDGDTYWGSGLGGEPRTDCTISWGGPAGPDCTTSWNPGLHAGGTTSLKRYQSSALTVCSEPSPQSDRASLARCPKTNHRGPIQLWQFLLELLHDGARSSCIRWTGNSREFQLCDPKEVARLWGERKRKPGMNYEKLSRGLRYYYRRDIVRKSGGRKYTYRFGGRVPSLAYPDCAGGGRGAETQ
How it was run: as §1

ELF3 = biological target: T5, ELF3 (Homo sapiens, UniProt P78545 1-371)
T5 sequence: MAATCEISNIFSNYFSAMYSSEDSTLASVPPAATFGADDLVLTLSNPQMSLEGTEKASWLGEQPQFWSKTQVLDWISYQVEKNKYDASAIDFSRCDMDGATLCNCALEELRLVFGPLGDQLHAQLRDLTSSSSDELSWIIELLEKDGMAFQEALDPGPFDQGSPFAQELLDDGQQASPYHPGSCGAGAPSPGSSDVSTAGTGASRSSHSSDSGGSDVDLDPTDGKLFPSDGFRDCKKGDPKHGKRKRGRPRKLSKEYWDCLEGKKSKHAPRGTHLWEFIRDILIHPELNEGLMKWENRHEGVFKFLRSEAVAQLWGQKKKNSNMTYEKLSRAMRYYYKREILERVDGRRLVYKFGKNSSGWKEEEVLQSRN
How it was run: as §1

ETV1 = ETV1 (Homo sapiens, UniProt P50549 1-477)
Sequence of ETV1 (P50549 whole entry): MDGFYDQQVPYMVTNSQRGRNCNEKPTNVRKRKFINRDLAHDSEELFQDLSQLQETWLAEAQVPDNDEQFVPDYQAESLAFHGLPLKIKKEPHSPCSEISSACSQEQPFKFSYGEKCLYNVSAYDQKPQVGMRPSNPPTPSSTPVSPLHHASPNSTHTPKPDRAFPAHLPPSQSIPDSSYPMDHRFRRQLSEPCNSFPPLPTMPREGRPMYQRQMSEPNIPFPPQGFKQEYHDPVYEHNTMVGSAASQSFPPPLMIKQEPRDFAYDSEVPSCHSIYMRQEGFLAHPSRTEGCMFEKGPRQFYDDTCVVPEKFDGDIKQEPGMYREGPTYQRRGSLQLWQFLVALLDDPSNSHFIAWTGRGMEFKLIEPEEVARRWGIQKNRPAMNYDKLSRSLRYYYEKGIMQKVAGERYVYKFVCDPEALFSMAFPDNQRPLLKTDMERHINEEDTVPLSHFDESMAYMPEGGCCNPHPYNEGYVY
How it was run: as §1

ERF = biological target: T6, ERF (Homo sapiens, UniProt P50548 1-548)
T6 sequence: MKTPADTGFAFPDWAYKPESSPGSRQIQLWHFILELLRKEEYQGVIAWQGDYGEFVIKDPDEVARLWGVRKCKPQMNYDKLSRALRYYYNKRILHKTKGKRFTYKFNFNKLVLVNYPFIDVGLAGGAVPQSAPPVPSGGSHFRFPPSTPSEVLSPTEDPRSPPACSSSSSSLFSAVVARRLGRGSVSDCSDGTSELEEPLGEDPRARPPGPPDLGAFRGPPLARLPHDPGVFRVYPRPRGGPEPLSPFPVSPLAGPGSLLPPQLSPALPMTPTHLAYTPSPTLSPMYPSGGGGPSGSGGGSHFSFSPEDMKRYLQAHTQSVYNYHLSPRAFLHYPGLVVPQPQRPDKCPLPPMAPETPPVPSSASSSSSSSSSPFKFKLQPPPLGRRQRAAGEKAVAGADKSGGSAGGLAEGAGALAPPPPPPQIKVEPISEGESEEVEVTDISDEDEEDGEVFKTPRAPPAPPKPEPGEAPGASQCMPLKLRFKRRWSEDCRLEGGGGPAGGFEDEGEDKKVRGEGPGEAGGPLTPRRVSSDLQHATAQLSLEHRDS
How it was run: as §1

ETV3L = biological target: T7, ETV3L (Homo sapiens, UniProt Q6ZN32 1-361)
T7 sequence: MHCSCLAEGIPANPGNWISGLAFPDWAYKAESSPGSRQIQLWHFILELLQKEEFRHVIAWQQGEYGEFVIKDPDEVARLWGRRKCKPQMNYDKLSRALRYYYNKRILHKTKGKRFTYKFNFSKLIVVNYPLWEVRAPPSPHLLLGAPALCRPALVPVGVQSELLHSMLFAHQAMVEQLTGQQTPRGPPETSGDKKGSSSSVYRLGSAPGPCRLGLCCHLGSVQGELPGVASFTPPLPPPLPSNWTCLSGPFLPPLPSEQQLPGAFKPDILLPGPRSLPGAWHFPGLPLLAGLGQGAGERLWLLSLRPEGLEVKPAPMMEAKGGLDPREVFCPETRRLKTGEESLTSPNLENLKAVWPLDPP
How it was run: as §1

ETS2 = biological target: T8, ETS2 (Homo sapiens, UniProt P15036 1-469)
T8 sequence: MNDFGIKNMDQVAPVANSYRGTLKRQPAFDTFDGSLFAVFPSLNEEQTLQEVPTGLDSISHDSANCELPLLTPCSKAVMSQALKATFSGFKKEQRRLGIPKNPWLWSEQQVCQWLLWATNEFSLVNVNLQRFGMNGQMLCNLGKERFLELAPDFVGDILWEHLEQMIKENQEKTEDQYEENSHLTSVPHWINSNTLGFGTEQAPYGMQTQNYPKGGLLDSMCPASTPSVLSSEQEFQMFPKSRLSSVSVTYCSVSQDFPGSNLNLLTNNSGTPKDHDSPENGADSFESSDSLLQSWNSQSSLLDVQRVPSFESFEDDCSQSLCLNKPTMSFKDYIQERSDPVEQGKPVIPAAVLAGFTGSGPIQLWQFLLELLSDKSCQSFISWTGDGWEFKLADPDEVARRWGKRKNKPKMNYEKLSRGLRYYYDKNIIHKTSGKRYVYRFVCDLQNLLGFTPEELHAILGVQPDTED
How it was run: as §1

SPDEF = biological target: T9, SPDEF (Homo sapiens, UniProt O95238 1-335)
T9 sequence: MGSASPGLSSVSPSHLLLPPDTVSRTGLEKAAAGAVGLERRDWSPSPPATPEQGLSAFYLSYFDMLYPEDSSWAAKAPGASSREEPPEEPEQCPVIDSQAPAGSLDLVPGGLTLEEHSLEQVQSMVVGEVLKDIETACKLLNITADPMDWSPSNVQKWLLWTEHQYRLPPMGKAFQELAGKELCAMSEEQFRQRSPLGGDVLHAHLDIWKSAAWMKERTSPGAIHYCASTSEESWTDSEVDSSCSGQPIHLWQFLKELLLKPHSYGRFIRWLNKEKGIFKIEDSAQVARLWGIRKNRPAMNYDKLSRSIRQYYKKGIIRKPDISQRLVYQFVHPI
How it was run: as §1

ETV7 = biological target: T10, ETV7 (Homo sapiens, UniProt Q9Y603 1-341)
T10 sequence: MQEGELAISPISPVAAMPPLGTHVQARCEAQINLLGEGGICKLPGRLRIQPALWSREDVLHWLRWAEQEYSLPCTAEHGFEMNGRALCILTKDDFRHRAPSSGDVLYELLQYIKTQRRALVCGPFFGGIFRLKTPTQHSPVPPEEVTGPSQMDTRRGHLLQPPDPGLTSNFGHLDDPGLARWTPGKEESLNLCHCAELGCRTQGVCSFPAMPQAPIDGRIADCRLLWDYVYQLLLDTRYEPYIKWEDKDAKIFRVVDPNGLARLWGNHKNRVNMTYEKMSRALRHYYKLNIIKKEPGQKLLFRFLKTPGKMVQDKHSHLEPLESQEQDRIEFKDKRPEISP
How it was run: as §1

ELF5 = biological target: T11, ELF5 (Homo sapiens, UniProt Q9UKW6-2 1-255)
T11 sequence: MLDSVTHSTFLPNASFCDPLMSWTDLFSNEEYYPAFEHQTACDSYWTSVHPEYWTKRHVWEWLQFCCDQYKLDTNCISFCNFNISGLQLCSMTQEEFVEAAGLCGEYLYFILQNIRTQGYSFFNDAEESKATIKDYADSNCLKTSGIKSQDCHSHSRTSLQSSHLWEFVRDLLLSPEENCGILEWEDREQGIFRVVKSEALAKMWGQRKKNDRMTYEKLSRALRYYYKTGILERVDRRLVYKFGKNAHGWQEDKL
How it was run: as §1

ETV3 = biological target: T12, ETV3 (Homo sapiens, UniProt P41162-2 1-143)
T12 sequence: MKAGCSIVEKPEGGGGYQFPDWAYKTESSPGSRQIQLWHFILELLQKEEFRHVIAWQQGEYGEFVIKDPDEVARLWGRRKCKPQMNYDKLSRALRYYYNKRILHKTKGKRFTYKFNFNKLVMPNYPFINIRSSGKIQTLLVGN
How it was run: as §1

ETV6 = ETV6 (Homo sapiens, UniProt P41212 1-452)
Sequence of ETV6 (P41212 whole entry): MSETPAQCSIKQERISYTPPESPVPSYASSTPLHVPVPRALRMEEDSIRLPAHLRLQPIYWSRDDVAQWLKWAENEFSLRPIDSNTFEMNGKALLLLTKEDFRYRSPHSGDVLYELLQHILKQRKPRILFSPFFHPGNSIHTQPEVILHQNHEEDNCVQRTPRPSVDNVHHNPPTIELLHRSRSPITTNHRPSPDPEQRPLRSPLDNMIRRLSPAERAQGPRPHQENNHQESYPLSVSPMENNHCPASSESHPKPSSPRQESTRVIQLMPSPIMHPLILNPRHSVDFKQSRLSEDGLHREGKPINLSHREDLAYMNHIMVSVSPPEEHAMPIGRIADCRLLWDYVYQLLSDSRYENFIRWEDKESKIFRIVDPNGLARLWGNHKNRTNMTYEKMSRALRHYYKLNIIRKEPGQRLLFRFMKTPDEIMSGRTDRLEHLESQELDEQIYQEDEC
How it was run: as §1

Sequence	binding signal (FEV)	binding signal (ETV5)	binding signal (SPIC)	binding signal (ELF4)	binding signal (ELK4)	binding signal (ETV2)	binding signal (ELF3)	binding signal (ETV1)	binding signal (ERF)	binding signal (ETV3L)	binding signal (ETS2)	binding signal (SPDEF)	binding signal (ETV7)	binding signal (ELF5)	binding signal (ETV3)	binding signal (ETV6)
TGAACC	1.12 fold enrichment (6-mer frequency, TF over GST control)	1.21 fold enrichment (6-mer frequency, TF over GST control)	1.1 fold enrichment (6-mer frequency, TF over GST control)	1.15 fold enrichment (6-mer frequency, TF over GST control)	1.19 fold enrichment (6-mer frequency, TF over GST control)	1.01 fold enrichment (6-mer frequency, TF over GST control)	1.12 fold enrichment (6-mer frequency, TF over GST control)	1.2 fold enrichment (6-mer frequency, TF over GST control)	1.08 fold enrichment (6-mer frequency, TF over GST control)	1.2 fold enrichment (6-mer frequency, TF over GST control)	1.24 fold enrichment (6-mer frequency, TF over GST control)	1.16 fold enrichment (6-mer frequency, TF over GST control)	1.06 fold enrichment (6-mer frequency, TF over GST control)	1.09 fold enrichment (6-mer frequency, TF over GST control)	1.12 fold enrichment (6-mer frequency, TF over GST control)	1.11 fold enrichment (6-mer frequency, TF over GST control)
CACCCG	1.16 fold enrichment (6-mer frequency, TF over GST control)	1.21 fold enrichment (6-mer frequency, TF over GST control)	1.17 fold enrichment (6-mer frequency, TF over GST control)	1.18 fold enrichment (6-mer frequency, TF over GST control)	1.29 fold enrichment (6-mer frequency, TF over GST control)	1.2 fold enrichment (6-mer frequency, TF over GST control)	1.16 fold enrichment (6-mer frequency, TF over GST control)	1.14 fold enrichment (6-mer frequency, TF over GST control)	1.25 fold enrichment (6-mer frequency, TF over GST control)	1.32 fold enrichment (6-mer frequency, TF over GST control)	1.19 fold enrichment (6-mer frequency, TF over GST control)	1.28 fold enrichment (6-mer frequency, TF over GST control)	1.15 fold enrichment (6-mer frequency, TF over GST control)	1.19 fold enrichment (6-mer frequency, TF over GST control)	1.25 fold enrichment (6-mer frequency, TF over GST control)	1.11 fold enrichment (6-mer frequency, TF over GST control)
